PLK1 PBD block – PLK1 (human) polo-box domain binding inhibition | Plk1 PBD binding of FITC phosphopeptide, fluorescence polarization | Potency, µM, for the others: max response, negative = inhibition, actives largely listed as inhibitors | actives 2.8% (n = 360,000) | AID 720504; also: series mostly up to about 57 µM; % is scaled to controls: 0 for no effect and ±100 for the full control effect; nearly all actives have a fitted effect of over 65% in size
Sfp PPTase inh – inhibitors of Bacillus subtilis Sfp phosphopantetheinyl transferase; Q9F4F7; Biochemical Sfp PPTase activity, qHTS; Potency, µM, inactives show largest response in the series, negative = inhibition, most hits filed as inhibitors; actives 3.5% (n = 310,000); AID 1490;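 also: the enzyme is Sfp with the accession as filed and its product quenches rhodamine fluorescence; 0% = enzyme reaction without inhibitor and -100% = no enzyme wells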
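Fluorescence-quenching assay: 15 nM Sfp-PPTase preincubated 15 min at room temperature with compound, then 5 uM rhodamine-CoA and 12.5 uM BHQ-2-labelled YbbR peptide added. Fluorescence (ex 525/em 598 nm) read at start and after 30 min; difference gives rate.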
BAZ2B block – BAZ2B (human) inhibition. Potency, µM (series often up to 114 µM), for the others: at the top dose activity change, negative = inhibition, actives largely listed as inhibitors. AlphaScreen BAZ2B-H3K14Ac peptide displacement. actives 4.4% (n = 360,000). Q9UIF8. AID 504333; also: % is scaled to controls: 0 for no effect and ±100 for the full control effect; nearly all actives have a fitted effect of over 60% in size
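Protein-peptide AlphaScreen: BAZ2B 50 nM, b-H3K14Ac 50 nM, 1x PBS pH 7.4 + 0.01% Tween-20. Preincubation 30 min RT; cpd 30 min RT (top 110 uM); beads 20 min RT, light-protected.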
G9a block – blocks human histone lysine methyltransferase G9a | actives 8.8% (n = 350,000) | Potency, µM (series often up to 102 µM), without a hit: at the highest dose activity, negative = inhibition, usual class: inhibitors | G9a H3K9 monomethylation, AlphaScreen, 2 h; also: % is scaled to controls: 0 for no effect and ±100 for the full control effect; nearly all actives have a fitted effect of over 75% in size
Target sequence (Q96KQ7 913-1193 limits assumed): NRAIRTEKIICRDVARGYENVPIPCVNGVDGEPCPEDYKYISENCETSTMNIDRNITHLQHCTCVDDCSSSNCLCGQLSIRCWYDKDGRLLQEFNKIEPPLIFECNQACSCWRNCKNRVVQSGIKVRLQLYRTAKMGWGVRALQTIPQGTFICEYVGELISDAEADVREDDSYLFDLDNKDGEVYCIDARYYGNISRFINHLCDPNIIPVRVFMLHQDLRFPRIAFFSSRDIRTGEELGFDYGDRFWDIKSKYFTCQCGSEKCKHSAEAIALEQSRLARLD
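Compounds were preincubated with 20 nM G9a for 15 min, after which biotinylated H3K9 peptide (500 nM) and SAM (20 uM) started a 2 h room-temperature reaction. Monomethylated product was quantified by antibody-based AlphaScreen chemiluminescence.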
HP1b chromo inh – blocks HP1-beta chromodomain binding to methylated histone tails; actives 0.56% (n = 390,000); AlphaScreen HP1-beta / biotin-H3K9me3 peptide binding; Potency, µM (series often up to 114 µM), for the others: top-dose activity change, negative = inhibition, hits mostly inhibitors; also: nearly all actives have a fitted effect of over 70% in size
Target sequence (P83916 whole entry, looked up): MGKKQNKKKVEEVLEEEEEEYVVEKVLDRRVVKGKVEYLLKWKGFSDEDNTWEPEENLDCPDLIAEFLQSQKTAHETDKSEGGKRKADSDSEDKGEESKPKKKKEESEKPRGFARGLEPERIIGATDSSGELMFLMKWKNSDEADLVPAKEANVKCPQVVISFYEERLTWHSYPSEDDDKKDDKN
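HP1-beta protein (50 nM final) preincubated 30 min at room temperature with biotinylated H3(1-18)K9me3 peptide (50 nM) in PBS pH 7.4, 0.01% Tween-20, then compound added for 30 min. AlphaScreen streptavidin donor/nickel chelate acceptor beads (10 ug/mL final), 30 min dark, luminescence read.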
JMJD2A Tudor inh – blocks the human JMJD2A Tudor domain. AlphaScreen JMJD2A-Tudor / H3K4me3 peptide binding. O75164. actives 4.4% (n = 390,000). Potency, µM (highest dose often 114 µM), for the others: top-dose activity change, negative = inhibition, usual class: inhibitors; also: % is scaled to controls: 0 for no effect and ±100 for the full control effect; nearly all actives have a fitted effect of over 50% in size
Active calls of the source: *; ! = not confirmed by another sample; [ ] = another dose, or the depositor's remark. This is a sample that favours compounds with a hit; in the whole collection about 12% have one here. Calls follow the shape of the dose curve; as a rule, active = well fitted curve in the direction sought with a large enough effect; inconclusive = small, poorly fitted or top-dose-only effect, or another doubt; inactive = no such curve, though single readings can be large; an effect the other way counts as inactive or inconclusive. Potency is read from the fitted curve at half-maximal effect.

For O=C(/C=C/c1ccc(O)c(O)c1)OC(Cc1ccc(O)c(O)c1)C(=O)O (stereo not given) the results were PLK1 PBD block -11.9%, Sfp PPTase inh 79.4µM*!, BAZ2B block 39.8µM*, G9a block 3.55µM*, HP1b chromo inh inconclusive and JMJD2A Tudor inh 12.6µM*.
Cc1c(C)n(C)c2ccc(C(=O)NCCc3ccco3)cc12 was read as PLK1 PBD block -10.9%, Sfp PPTase inh inconclusive, BAZ2B block 35.5µM*, HP1b chromo inh inconclusive and JMJD2A Tudor inh inconclusive.
For COC(=O)c1cc(=O)n(Cc2ccc(OC)c(OC)c2)c(=Nc2ccc(F)cc2)s1 the results were PLK1 PBD block -7.9%, Sfp PPTase inh inconclusive, BAZ2B block 15.3%, G9a block inconclusive, HP1b chromo inh -10.8% and JMJD2A Tudor inh inconclusive.
`CS(=O)(=O)c1ccc(Cl)c(NC(=O)Cc2c(F)cccc2Cl)c1` gave PLK1 PBD block 0.7%, Sfp PPTase inh 11.8%, BAZ2B block -10.7%, G9a block -3.8%, HP1b chromo inh 37.2% and JMJD2A Tudor inh -9.0%.
`Cc1c(C)n(C)c2ccc(C(=O)NCCCN3CCCCC3C)cc12` (stereo not given) gave PLK1 PBD block -12.1%, Sfp PPTase inh -5.7%, BAZ2B block inconclusive, G9a block -8.0%, HP1b chromo inh 32.8% and JMJD2A Tudor inh inconclusive.
`Cc1ccc(S(=O)(=O)NCc2ccc3[nH]c(C)cc3c2)cc1` gave PLK1 PBD block -1.1%, Sfp PPTase inh 13.7%, G9a block 50.1µM*, HP1b chromo inh 3.1% and JMJD2A Tudor inh -30.6%.
CCCNC(=O)C1(C)CCN(CCC(=O)c2ccc(Br)cc2)C1 (stereo not given) was read as PLK1 PBD block 10.6µM*.
Screening CCN(CC)c1ccc(/C=N/N2C(C)CCCC2C)c(O)c1 (stereo not given) returned PLK1 PBD block -1.5%, Sfp PPTase inh 1.6%, BAZ2B block 44.7µM*, G9a block 44.7µM*, HP1b chromo inh -12.5%[57 µM] and JMJD2A Tudor inh inconclusive.
For COC(=O)c1ccccc1NC1=C/C(=N\S(=O)(=O)c2ccc(C(=O)O)cc2)c2ccccc2C1=O the results were PLK1 PBD block inconclusive, Sfp PPTase inh 56.2µM*, BAZ2B block 8.91µM*, G9a block 8.91µM*, HP1b chromo inh 15.8µM* and JMJD2A Tudor inh 20µM*.
`COC(=O)N/N=C\c1cccc(OC(=O)c2cccs2)c1` gave PLK1 PBD block -2.8%, Sfp PPTase inh 6.2%, BAZ2B block -12.0%, G9a block 15.0%[59 µM], HP1b chromo inh 34.8% and JMJD2A Tudor inh -12.6%.
For CCN(CC)CCNC(=O)c1ccc(NC(=O)c2ccc(Cl)c(S(=O)(=O)Nc3ccccc3OC)c2)cc1 the results were Sfp PPTase inh -8.8%, BAZ2B block -28.1% and G9a block 50.1µM*.
For COc1ccc2cc(C(=O)NCc3ccc4c(c3)CCN4C(=O)c3ccc(F)cc3)[nH]c2c1 the results were BAZ2B block -17.0%, G9a block 1.1%[59 µM], HP1b chromo inh 19.2% and JMJD2A Tudor inh -21.3%.
`Cc1cc(C)cc(OCC(=O)N2N=C(C(F)(F)F)CC2(O)C(C)(C)C)c1` (stereo not given) gave PLK1 PBD block -10.8%, Sfp PPTase inh inconclusive, BAZ2B block -3.1%, G9a block 1.58µM*, HP1b chromo inh 10.0% and JMJD2A Tudor inh -8.7%[57.1 µM].
O=C(O)c1cccc(-n2cccc2/C=N/O)c1 was read as PLK1 PBD block inconclusive, Sfp PPTase inh 14.5%, BAZ2B block 44.7µM*, G9a block inconclusive, HP1b chromo inh inconclusive and JMJD2A Tudor inh 31.6µM*.
For O=C(C1CCCCC1)N1C[C@H](n2cc(C3CC3)nn2)[C@@H](O)C[C@@H]1c1ccc(Cl)cc1 the results were PLK1 PBD block -2.3%.
Screening CCCOc1ccc(-c2nc(SCC(=O)c3ccc(Cl)cc3)n[nH]2)cc1 returned BAZ2B block -21.2%, G9a block 14.1µM*, HP1b chromo inh 41.6% and JMJD2A Tudor inh inconclusive.
CCCCNCCOCCOc1ccc(C)cc1[N+](=O)[O-] was read as PLK1 PBD block 0.2%, Sfp PPTase inh 2.6%, BAZ2B block inconclusive, G9a block 17.8µM*, HP1b chromo inh inconclusive and JMJD2A Tudor inh 2.82µM*.
Screening C[C@@H]1C(=O)O[C@H]2C[C@@]34[C@H]5C[C@@H](C(C)(C)C)[C@]36[C@H](OC(=O)[C@H]6O)O[C@]4(C(=O)O5)[C@]21O returned Sfp PPTase inh 5.1%.
Screening O=c1c2sc3ccccc3c2n(Cc2ccc(Cl)cc2)c(=O)n1Cc1ccco1 returned BAZ2B block -1.4%, G9a block 0.9%[59 µM], HP1b chromo inh 6.6% and JMJD2A Tudor inh -15.7%.

Screening data: PubChem BioAssay, National Center for Advancing Translational Sciences (NCATS)
